# Measurements from ChEMBL document CHEMBL3433997, “St. Jude Leishmania screening dataset” (2016).
# Legend:
# Type in all cases: functional
# [1] = molecular target: Solute carrier family 2, facilitated glucose transporter member 1 (Homo sapiens) (UniProt P11166); test: ST_JUDE_LEISH: Cytotoxicity at 2uM final concentration against transgenic Leishmania Mexicana promastigotes LmGLUT1 that are glucose transport deficient and complemented with the human glucose transporter GLUT1. Activity is measured by DNA content using SYBR green in vitro
# Chain of Solute carrier family 2, facilitated glucose transporter member 1 (Homo sapiens) (P11166 whole entry): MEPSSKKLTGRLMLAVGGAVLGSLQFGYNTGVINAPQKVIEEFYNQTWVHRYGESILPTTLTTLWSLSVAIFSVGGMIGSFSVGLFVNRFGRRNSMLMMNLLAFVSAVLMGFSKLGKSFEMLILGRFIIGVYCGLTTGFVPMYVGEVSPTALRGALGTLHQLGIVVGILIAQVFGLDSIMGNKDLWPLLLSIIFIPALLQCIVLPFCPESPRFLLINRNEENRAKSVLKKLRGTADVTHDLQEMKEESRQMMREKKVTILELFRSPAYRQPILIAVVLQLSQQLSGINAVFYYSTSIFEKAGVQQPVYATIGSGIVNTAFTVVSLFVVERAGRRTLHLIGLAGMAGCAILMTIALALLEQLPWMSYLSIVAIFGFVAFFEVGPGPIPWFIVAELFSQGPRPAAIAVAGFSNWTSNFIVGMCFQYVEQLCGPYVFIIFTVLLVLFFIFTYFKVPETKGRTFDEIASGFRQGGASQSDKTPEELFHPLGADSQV
# [2] = molecular target: Hexose transporter 1 (Plasmodium falciparum) (UniProt O97467); test: ST_JUDE_LEISH: Cytotoxicity at 2uM final concentration against transgenic Leishmania Mexicana promastigotes LmPfHT that are glucose transport deficient and complemented with the Plasmodium falciparum hexose transporter. Activity is measured by DNA content using SYBR green in vitro
# [3] = molecular target: Glucose transporter (Leishmania mexicana) (UniProt O61059); test: ST_JUDE_LEISH: Cytotoxicity at 2uM final concentration against transgenic Leishmania Mexicana promastigotes LmGT2 that are glucose transport deficient and complemented with the L. Mexicana glucose transporter 2. Activity is measured by DNA content using SYBR green in vitro
Structure (SMILES),inhibition [1] [%],inhibition [2] [%],inhibition [3] [%]
O=C(Nc1ccc(Cl)cc1)Nc1ccc(Cn2ncc(N3CCCNCC3)c(Cl)c2=O)cc1,2.02,5.96,2.56
COc1c(CNCCCCCCNCc2c(OC)c(OC)c3ccccc3c2OC)c(OC)c2ccccc2c1OC,67.6,11.8,56.7
CC(C)c1ccc(NC(=O)c2cccc(CN3CCCN(Cc4cccc(O)c4)CC3)c2)cc1,15.4,12,7.67
CCOc1ccc2nc3cc(N)ccc3c(N)c2c1,1.58,3.26,1.19
O=C(Nc1cc(Cl)cc(Cl)c1)c1cnn(-c2ccc(F)cc2)c1C1CCNCC1,-0.33,-0.39,1.72
CC(C)Sc1nc2c(c(=O)n1Cc1ccco1)C1(CCCCC1)Cc1ccccc1-2,2.09,2.03,1.54
CCCC(=O)NC(c1cccs1)c1cc(Cl)c2cccnc2c1O (configuration not stated),0.53,1.83,-0.61
CC(C)(C)c1cc(C(=O)Nc2ccc(C(=N)N)cc2)c(O)c(C(C)(C)C)c1,-0.84,3.05,1.59
N=C(N)NC(=O)Nc1cc(Cl)c(Cl)c(Cl)c1,2.56,4,2.18
COc1cc(Nc2nccc(N3CCC(NS(=O)(=O)c4ccc(NC(C)=O)cc4)CC3)n2)cc(OC)c1OC,-1.13,-0.44,-0.12
CCc1nc2nc(C)cc(Nc3ccc4c(c3)OCCO4)n2n1,2.89,4.78,-3.9
CNC(=O)c1ccccc1Nc1nc(Nc2ccc(C(=O)O)cc2)ncc1Cl,-1.75,1.77,1.39
COc1ccc(C(C(=O)NC2CCN(C[C@H](O)c3ccnc4ccc(OC)cc34)CC2)N2CCN(c3ccc([N+](=O)[O-])cc3)CC2)cc1 (some centres not stated),2.67,1.79,2.85
Cc1nc(N)nc(N)c1CCCOc1ccc(Br)cc1,6.19,4.15,-1.62
CN1CCN(c2ccnc3ccc(NC(=O)Cc4ccc(OCc5ccccc5)cc4)cc23)CC1,7.43,7.76,8.79
O=C(O[C@H]1CN[C@H](C#Cc2cc3ncnc(Nc4ccc5c(ccn5S(=O)(=O)c5cccs5)c4)c3s2)C1)N1CCOCC1,9.76,13.6,10.6
COc1c(C)cc(I)cc1CNCCCNc1cc(=O)c2ccccc2[nH]1,0.43,-0.66,-0.84

Structure (SMILES),inhibition [1] [%],inhibition [2] [%],inhibition [3] [%]
O=C(Nc1cccc(N2CCC(NCc3cnn(-c4cccc(F)c4)c3)CC2)c1)c1ccncc1,-0.97,0.64,-0.33
CCOc1c(CNCCCNc2nc3ccccc3[nH]2)cc(Br)cc1OC,2.6,-3.13,4.2
CCCOc1ccc(-c2nonc2NC(=O)c2ccccc2OC)cc1OCCC,12,14.6,10.7
CC1(C)NC(N)=NC(=N)N1OCCCCCOc1ccccc1,0.42,0.8,1.28
CC(=O)Nc1ccc(CN2CCC(NC(=O)c3cc(-c4ccc(N(C)C)cc4)cs3)C2)cc1 (configuration not stated),1.62,3.72,4.39
Cc1ccc(Nc2nc(N/N=C/c3ccccc3[N+](=O)[O-])nc(Nc3ccc([N+](=O)[O-])cc3)n2)cc1C,12.9,8.51,5.3
O=C(NC(=O)c1ccccc1O)c1ccccc1O,-0.08,0.7,0.89
Cc1cccc2nc(-c3ccc(-c4cccc(NC(=O)Cc5c[nH]cn5)c4)cc3)[nH]c12,1.52,3.26,-1.21
CCN(CC)CCCC(C)Nc1nc(C=Cc2ccc(Br)cc2)nc2cc(Cl)ccc12 (configuration not stated),11,9.25,10.2
CC[C@H](C)CNC(=O)c1cncc(-c2ccc(CN(C)C3CCN(C)CC3)cc2)c1,3.57,3.62,5.08
c1cc(CNC2Cc3ccc(-c4cccs4)cc3C2)cc(-n2ccnc2)c1 (configuration not stated),3.39,0.43,1.86
N=C(N)c1cccc(-c2cc(-c3cccc(C(=N)N)c3)on2)c1,0.92,2.23,-0.32
Fc1ccc(CN2CCN(c3ncnc4cc(-c5ccccc5)sc34)CC2)cc1,-1.67,-1.81,-1.83
CC(c1cccc(S(=O)(=O)NCc2cccc(C(F)(F)F)c2)c1)N1CCC(N2CCCCC2)CC1 (configuration not stated),6.15,7.23,7.91
COc1cccc(CCc2cccc(CNC(C)=O)c2)c1,5.81,4.65,5.68
OCCN1CCN(Cc2ccc(-c3ccc(-c4nc5cc(C(F)(F)F)ccc5[nH]4)s3)cc2)CC1,5.47,4.05,4.01
CN(C)c1ccc(CN2CCC(CNC(=O)c3cc(-c4ccccc4Cl)cs3)C2)cc1 (configuration not stated),0.57,-3.68,0.7
